Active and inactive are the calls of the source. How the source made its calls: active means hit-call score of the fitted dose curve at least 0.9, where 1 is the maximum; inactive means score below 0.9.
Key:
[1] = read-out: Human Leukocyte Antigen - DR isotype (HLADR), HLA-DRA (gene 3122); test: BSK_3C_HLADR: BioMAP Diversity Plus: 3C Assay for Human Leukocyte Antigen - DR isotype (HLADR) Biomarker Activity (AID 2283019); settings: primary human endothelial cells (HUVEC); actives raise or lower the signal
In short: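 Endothelial cells from human umbilical vein are treated with test chemical; after 24 h, HLA-DR levels are measured by ELISA. Data are fitted in both directions using DMSO as the baseline.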

[2] = BSK_3C_Vis: BioMAP Diversity Plus: 3C Assay for Morphology Visualization (AID 2283025); settings: primary human endothelial cells (HUVEC);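 further: fitted both ways so gain or loss versus DMSO counts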
In short: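 Human umbilical vein endothelial cells in the 3C system were imaged by light microscopy 24 h after chemical dosing to record cell morphology. Activity was fitted bidirectionally against DMSO as negative control and baseline; the endpoint serves as a background control.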

[3] = read-out: Transforming growth factor beta 1 (TGFb1), TGFB1 (gene 7040); test: BSK_BE3C_TGFb1: BioMAP Diversity Plus: BE3C Assay for Transforming growth factor beta 1 (TGFb1) Biomarker Activity (AID 2283036); settings: primary human bronchial epithelial cells; actives raise or lower the signal
In short: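 Human primary bronchial epithelial cells (BE3C system) were dosed with chemical and TGF-b1 levels measured by ELISA at 24 h. Activity was fitted bidirectionally relative to DMSO negative control as baseline.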

[4] = read-out: Interleukin-8 (IL8), CXCL8 (gene 3576); test: BSK_CASM3C_IL8: BioMAP Diversity Plus: CASM3C Assay for Interleukin-8 (IL8) Biomarker Activity (AID 2283042); settings: primary human coronary artery smooth muscle cells; actives raise or lower the signal;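 further: IL-8 protein level quantified by ELISA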
[5] = read-out: Human Leukocyte Antigen - DR isotype (HLADR), HLA-DRA (gene 3122); test: BSK_CASM3C_HLADR: BioMAP Diversity Plus: CASM3C Assay for Human Leukocyte Antigen - DR isotype (HLADR) Biomarker Activity (AID 2283043); settings: primary human coronary artery smooth muscle cells; actives raise or lower the signal;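 further: cell-surface HLA-DR protein level quantified by ELISA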
[6] = read-out: Monokine induced gamma interferon (MIG), CXCL9 (gene 4283); test: BSK_CASM3C_MIG: BioMAP Diversity Plus: CASM3C Assay for Monokine induced gamma interferon (MIG) Biomarker Activity (AID 2283048); settings: primary human coronary artery smooth muscle cells; actives raise or lower the signal;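 further: MIG protein level measured by ELISA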
[7] = read-out: Urokinase-type plasminogen activator receptor (uPAR), PLAUR (gene 5329); test: BSK_CASM3C_uPAR: BioMAP Diversity Plus: CASM3C Assay for Urokinase-type plasminogen activator receptor (uPAR) Biomarker Activity (AID 2283054); settings: primary human coronary artery smooth muscle cells; actives raise or lower the signal;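 further: cell-surface uPAR protein level quantified by ELISA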
[8] = read-out: Intercellular Adhesion Molecule 1 (ICAM1), ICAM1 (gene 3383); test: BSK_KF3CT_ICAM1: BioMAP Diversity Plus: KF3CT Assay for Intercellular Adhesion Molecule 1 (ICAM1) Biomarker Activity (AID 2283067); settings: primary human keratinocytes with fibroblasts; actives raise or lower the signal
In short: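 Dose the keratinocyte/fibroblast co-culture, wait 24 h, measure ICAM-1 by ELISA, then fit increases or decreases against DMSO. Cytotoxicity is checked in parallel cultures by SRB total-protein staining.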

[9] = read-out: Transforming growth factor beta 1 (TGFb1), TGFB1 (gene 7040); test: BSK_KF3CT_TGFb1: BioMAP Diversity Plus: KF3CT Assay for Transforming growth factor beta 1 (TGFb1) Biomarker Activity (AID 2283072); settings: primary human keratinocytes with fibroblasts; actives raise or lower the signal
In short: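 Human keratinocyte plus foreskin fibroblast primary co-culture, dosed with chemical for 24 h. TGF-b1 quantified by ELISA. Activity fitted bidirectionally against DMSO negative control as baseline.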

CD40, CD40 (gene 958) = test: BSK_SAg_CD40: BioMAP Diversity Plus: SAg Assay for CD40 Biomarker Activity (AID 2283088); settings: primary human HUVEC with PBMC; actives raise or lower the signal
In short: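 Fluorescence ELISA read-out of CD40 from umbilical vein endothelium plus peripheral blood mononuclear cells, sampled 24 h after dosing. Values come from bidirectional curve fitting with DMSO as baseline.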

[10] = read-out: Monokine induced gamma interferon (MIG), CXCL9 (gene 4283); test: BSK_SAg_MIG: BioMAP Diversity Plus: SAg Assay for Monokine induced gamma interferon (MIG) Biomarker Activity (AID 2283092); settings: primary human HUVEC with PBMC; actives raise or lower the signal
In short: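 Values reflect bidirectional fitting of ELISA-measured MIG against DMSO vehicle, taken 24 h after dosing of a co-culture of human umbilical vein endothelial cells and peripheral blood mononuclear cells.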

[11] = BSK_SAg_Proliferation: Cell Proliferation Assessment in the BioMAP Diversity Plus: SAg Assay (AID 2283095); settings: primary human HUVEC with PBMC;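 further: relative cell number as total protein by SRB absorbance in sub-confluent culture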
In short: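 Human umbilical vein endothelial cells co-cultured with peripheral blood mononuclear cells; total protein measured by sulforhodamine B staining (0.1% SRB after 10% TCA fixation), absorbance at 560 nm, at 96 h. Bidirectional fit against DMSO baseline.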

[12] = BSK_SAg_SRB: Viability Assessment in the BioMAP Diversity Plus: SAg Assay (AID 2283096); settings: primary human HUVEC with PBMC;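 further: cells read one day after compound addition; hits may be either gain or loss of signal compared with DMSO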
In short: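 Human umbilical vein endothelial cells co-cultured with PBMC, read 24 h after compound dosing. Total protein measured by sulforhodamine B staining (0.1% SRB after 10% TCA fixation, absorbance 560 nm); bidirectional fit versus DMSO baseline.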

[13] = BSK_BT_PBMCCytotoxicity: PBMC Cytotoxicity Assessment in the BioMAP Diversity Plus: BT Assay (AID 2284225); settings: primary human B cells with PBMC;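 further: PBMC viability measured by Alamar Blue dye reduction fluorescence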
In short: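 75,000 cells/well; cpd 1 h → SEB + TSST-1 (20 ng/mL final each) → 90 h → Alamar Blue 6 h → fluor. 546/580 nm. DMSO = neg. control/baseline.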

[14] = read-out: Secreted IgG (sIgG), gene 3500; test: BSK_BT_sIgG: BioMAP Diversity Plus: BT Assay for Secreted IgG (sIgG) Biomarker Activity (AID 2284226); settings: primary human B cells with PBMC
In short: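 B cells co-cultured with PBMC were dosed with chemical and secreted IgG quantified by ELISA at 24 h. Activity was fitted in the positive direction relative to DMSO as negative control and baseline.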

[15] = BSK_BT_Bcell_Proliferation: Viability Assessment in the BioMAP Diversity Plus: BT Assay for B cell Proliferation (AID 2284227); settings: primary human B cells with PBMC
In short: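 Using a human primary B cell–PBMC co-culture, the assay measures total protein by sulforhodamine B absorbance as a gauge of proliferation after 72 h. Analysis followed the positive fitting direction with DMSO as baseline.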

[16] = read-out: Interleukin 17A (IL17A), IL17A (gene 3605); test: BSK_BT_xIL17A: BioMAP Diversity Plus: BT Assay for Interleukin 17A (IL17A) Biomarker Activity (AID 2284229); settings: primary human B cells with PBMC
In short: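 Chemicals were added to a human B cell and PBMC co-culture. After 24 h, secreted IL-17A was measured with Luminex xMAP. Curves were fitted in the positive direction, with DMSO wells as baseline.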

[17] = read-out: Collagen III, COL3A1 (gene 1281); test: BSK_MyoF_CollagenIII: BioMAP Diversity Plus: MyoF Assay for Collagen III Biomarker Activity (AID 2284239); settings: primary human lung fibroblasts
In short: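 Compounds are added to primary human lung fibroblasts and left for 24 hours. Collagen III is then quantified by ELISA. Analysis takes DMSO as baseline and fits increases in signal.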

[18] = read-out: Interleukin 2 (IL2), IL2 (gene 3558); test: BSK_BT_xIL2: BioMAP Diversity Plus: BT Assay for Interleukin 2 (IL2) Biomarker Activity (AID 2284245); settings: primary human B cells with PBMC
In short: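 Human B cells co-cultured with PBMC, exposed to test chemical for 24 h. Secreted IL-2 quantified by Luminex xMAP bead immunoassay; activity fitted in the positive direction relative to DMSO vehicle baseline.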

[19] = read-out: Matrix Metallopeptidase 1 (MMP1), MMP1 (gene 4312); test: BSK_MyoF_MMP1: BioMAP Diversity Plus: MyoF Assay for Matrix Metallopeptidase 1 (MMP1) Biomarker Activity (AID 2284268); settings: primary human lung fibroblasts
In short: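 MMP1 measured by ELISA 24 h after dosing primary human lung fibroblasts; cytotoxicity checked in parallel cultures by sulforhodamine B total-protein staining read at 560 nm.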

Measured: AC50

CC(C)CCCCCCCOP(=O)(Oc1ccccc1)Oc1ccccc1
inactive: [3] | [4] | [5] | [6] | [7] | [8]
active: [1] 6.74 µM | [2] 5.61 µM | [9] 20 µM | CD40, CD40 (gene 958) 26.2 µM | [10] 35 µM | [11] 15.8 µM | [12] 25.9 µM | [13] 35.8 µM | [14] 18.9 µM | [15] 29.5 µM | [16] 19.5 µM | [17] 8.98 µM | [18] 26.4 µM | [19] 5.17 µM

CC(C)(C)C(=O)CCl
active: [1] 20 µM | [5] 4.45 µM | [6] 20 µM | [11] 23.1 µM | [13] 12.9 µM | [14] 8.03 µM
inactive: [2] | [3] | [7] | [8] | [9] | CD40, CD40 (gene 958) | [10] | [12] | [15] | [16] | [17] | [18] | [19]

C=CCN(CC=C)C(=O)C(Cl)Cl
inactive: [1] | [2] | [3] | [4] | [5] | [6] | [7] | [8] | [9] | CD40, CD40 (gene 958) | [10] | [11] | [12] | [13] | [14] | [15] | [16] | [17] | [18] | [19]

O=C(CCl)c1ccccc1
inactive: [3]
active: [1] 3.04 µM | [2] 4.12 µM | [4] 11.2 µM | [5] 6.84 µM | [6] 10.5 µM | [7] 10.4 µM | [8] 21.3 µM | [9] 25.7 µM | CD40, CD40 (gene 958) 5.77 µM | [10] 8.77 µM | [11] 1.06 µM | [12] 14 µM

CC(C)(c1cc(Cl)c(O)c(Cl)c1)c1cc(Cl)c(O)c(Cl)c1
inactive: [3] | [4] | [13] | [14] | [15] | [16] | [18] | [19]
active: [1] 10.2 µM | [2] 39.6 µM | [5] 27.9 µM | [6] 32.9 µM | [7] 32.5 µM | [8] 7.95 µM | [9] 5.27 µM | [11] 25.9 µM | [17] 9.8 µM

O=P1(NCCCl)OCCCN1CCCl (centres undefined)
inactive: [1] | [2] | [3] | [4] | [5] | [6] | [7] | [8] | [9] | CD40, CD40 (gene 958) | [10] | [11] | [12] | [13] | [14] | [15] | [16] | [17] | [18] | [19]

O=[N+]([O-])C=Cc1ccccc1
active: [1] 2.15 µM | [2] 8.8 µM | [3] 5.17 µM | [4] 20 µM | [5] 12.1 µM | [6] 27.1 µM | [7] 8.89 µM | [8] 6.1 µM | [9] 3.05 µM | CD40, CD40 (gene 958) 20 µM | [10] 20 µM | [11] 3.07 µM | [12] 12.6 µM | [13] 7.36 µM | [14] 5.7 µM | [15] 6.33 µM | [16] 5.44 µM | [17] 13.8 µM | [18] 6.08 µM
inactive: [19]

— PubChem BioAssay (EPA / NIEHS)
